Compounds with a hit are over-represented: about 6% of the library has one in this group of screens.
DRD3 antagonist: D3 dopamine receptor (human) antagonism | AID 652054 | D3R cells, DiscoveRx beta-arrestin luminescence, antagonist mode; hits give low values | 2.5% of 360,000 active | max response, negative = inhibition, % | P35462; in the data active = max response below about -50%; inconclusive = no clear call, values can overlap the other calls
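Cells plated overnight at 1500 cells/well, then exposed to library compounds with dopamine controls for 90 minutes at 37 degrees C. DiscoveRx reagent added for 30–60 minutes at room temperature; luminescence read, quantitative HTS format.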
D1 potentiator: enhances dopamine response at the human D1 receptor | P21728 | HEK293 TREx D1 cells, calcium flux, dopamine EC20 potentiation | potentiation, % at 10 µM | 0.036% of 360,000 active; in the data active = potentiation above about 30%
Target sequence (P21728 whole entry, looked up): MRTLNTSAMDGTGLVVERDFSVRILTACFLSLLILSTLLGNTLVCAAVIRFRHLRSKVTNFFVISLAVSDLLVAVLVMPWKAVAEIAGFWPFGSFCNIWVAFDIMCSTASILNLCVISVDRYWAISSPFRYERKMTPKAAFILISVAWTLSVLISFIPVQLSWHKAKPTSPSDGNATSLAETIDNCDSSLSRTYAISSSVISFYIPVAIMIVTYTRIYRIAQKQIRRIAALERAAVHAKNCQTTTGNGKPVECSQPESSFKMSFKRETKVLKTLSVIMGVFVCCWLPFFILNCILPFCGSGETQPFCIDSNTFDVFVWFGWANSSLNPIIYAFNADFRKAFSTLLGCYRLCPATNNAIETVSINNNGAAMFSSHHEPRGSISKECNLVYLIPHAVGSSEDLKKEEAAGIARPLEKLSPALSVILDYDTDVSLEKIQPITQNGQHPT
D3 ag: activates the human D3 dopamine receptor; max activation, %; D3R DiscoveRx beta-arrestin cells, luminescence, 90 min; 0.58% of 410,000 active; P35462; in the data active = max activation above about 30%
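Agonist mode: compounds and dopamine controls were applied to plated cells for 90 min at 37 degrees C after an overnight attachment at 1500 cells/well. Luminescent read-out followed 30 - 60 minutes at room temperature with DiscoveRx detection reagent.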
BCR signal inh: blocks chronic active B-cell receptor signaling. ABC-DLBCL IkBa-CBG/CBR reporter, luminescence ratio, 4 h. Potency, µM (series often up to 46.1 µM), usual class: inhibitors. 0.05% of 340,000 active; active = well fitted inhibition curve with a large enough effect in the signal ratio, with a control signal flat, not every such curve was filed as active; inconclusive = small, poorly fitted or top-dose-only effect, or effect the other way, or a change in a side signal; the % refers to the signal ratio
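TMD8 human ABC-DLBCL cells with doxycycline-inducible IκBα–green luciferase fusion and unfused red luciferase, in 0.5% FBS medium; compounds up to 46 uM, 4 h at 37C. Green/red luminescence ratio, filter-overlap corrected, fitted to concentration-response curves.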
D1 antagonist: human D1 dopamine receptor antagonism; activity change, negative = inhibition, % at 10 µM; P21728; 3.2% of 360,000 active; AID 504652; HEK293 TREx D1 cells, calcium flux, dopamine EC80; hits give low values; in the data active = activity change below about -30%
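After overnight tetracycline induction at 30 C, force-coupled D1 HEK293 cells took up a no-wash calcium dye at room temperature. Compounds were added and monitored 180 s, and the response to EC80 dopamine was then recorded.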
D1 ag: human D1 receptor agonism | P21728 | HEK293 T-REx D1 cells, calcium flux, agonist mode | activation, % at 2 µM | 1% of 360,000 active; in the data active = activation above about 30%
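Agonism was scored from calcium flux recorded over 180 s (1 read/s) after pintool compound addition, following a 10-cycle baseline. Cells were inducible force-coupled HEK293 TREx D1, plated overnight at 30 C and loaded with no-wash calcium dye.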
Hits are given with their value; i = inactive; ? = inconclusive; nt = no result given; ! = not active in a repeat.

SMILES	DRD3 antagonist	D1 potentiator	D3 ag	BCR signal inh	D1 antagonist	D1 ag
Cc1ccc(CNC(=O)CN2Cc3ccccc3C2=O)cc1	nt	i	i	nt	-37.4	i
CCCOc1cccn2c(N(C)C(=O)c3ccccc3F)c(CC)nc12	-72	nt	i	nt	nt	nt
O=S1(=O)N[C@H](Cc2ccccc2)COc2cccc(N3CCN(Cc4ccccc4F)CC3)c21	?	nt	i	nt	nt	nt
Nc1c(CC(=O)O)cccc1C(=O)c1ccccc1	nt	nt	42!	nt	nt	nt
O=[N+]([O-])c1ccc(N/N=C2/CCCCC2c2ccccn2)cc1 (configuration not stated)	i	i	i	?	-59	i
COc1ccccc1NS(=O)(=O)c1cccc(C(=O)NCC(C)(C)N2CCOCC2)c1	i	i	i	i	i	i
Cc1ccc(CNC(=O)c2ccc(CSCc3ccccc3Cl)o2)cc1	nt	i	i	i	i	i
COc1ccc2cc3cc(C(=O)NC4CC4)sc3nc2c1	i	i	i	i	i	i
CCN(CC)c1ccc(NC(=O)c2ccc3c(c2)OCO3)c(C)c1	i	i	i	i	-40.7	i
COC(=O)N(C)C[C@@H]1OCc2ccccc2-c2c(n(C)c3ccccc23)C(=O)N([C@H](C)CO)C[C@@H]1C	i	nt	i	nt	nt	nt
O=C(Nc1ccc(Br)cc1)c1ccc(Br)c(S(=O)(=O)N2CCCCC2)c1	nt	i	i	i	-42.6	i
O=c1oc2ccccc2nc1/C=C(\O)c1ccccc1	i	i	i	?	i	i
COC(=O)c1[nH]c2ccc(Br)cc2c1NC(=O)C(C)N1CCN(C2CCCCC2)CC1 (configuration not stated)	i	i	i	i	i	i
CCC[C@@]1(CCc2ccccc2)CC(O)=C([C@H](CC)c2cccc(NS(=O)(=O)c3ccc(C(F)(F)F)cn3)c2)C(=O)O1	nt	nt	i	nt	nt	nt
Cc1cc(NC(=O)COC(=O)[C@H](Cc2ccccc2)NC(=O)c2ccco2)no1	i	nt	i	nt	nt	nt
Cc1cccc(-n2cc(-c3ccccc3)c3c(N4CCC(C)CC4)ncnc32)c1	nt	i	i	i	i	i
Cc1ccccc1-n1cnc2cc(NCc3cccs3)ccc21	i	i	i	i	-37	i
CCCCc1ccc(NC(=O)Cn2cnc3c2c(=O)n(C)c(=O)n3C)cc1	nt	i	i	nt	i	i
COc1ccc(O)c(/C=C2/SC(=S)N(Cc3ccccc3)C2=O)c1	i	i	i	i	i	40
CN1CCN(c2ccc(S(=O)(=O)N3CCCCC3)cc2NC(=O)c2ccc(C#N)cc2)CC1	i	i	i	?	-45	i
O=[N+]([O-])c1ccccc1S(=O)(=O)N(CC(O)CN1CCCCC1)c1ccccc1 (configuration not stated)	i	i	i	i	i	i
Cc1cc(O)ccc1Nc1nc(-c2cccs2)cs1	i	i	i	?	i	i
CCOC(=O)C1CCCN(Cc2ccc(-c3ccccc3)cc2)C1 (configuration not stated)	i	i	i	i	i	i
COc1ccccc1CN(C)S(=O)(=O)c1cccs1	i	i	i	i	i	i
O=C(Nc1cccc(F)c1)C1CCN(S(=O)(=O)c2ccc3[nH]c4c(c3c2)CCCCC4)CC1	nt	i	i	nt	-32	i
SMILES	DRD3 antagonist	D1 potentiator	D3 ag	BCR signal inh	D1 antagonist	D1 ag
O=C(Nc1ccc(Cl)cc1)c1ccc(OC2CSC2)cc1	i	i	i	i	i	i
COc1ccc(/C=C/c2cc(C(=O)O)c3ccccc3n2)cc1	i	i	i	?	-33	i
O=C1c2oc3ccccc3c(=O)c2C(c2ccccc2)N1Cc1ccc2c(c1)OCO2 (configuration not stated)	nt	i	i	i	i	i
O=c1[nH]c(=O)n(Cc2ccccc2)c2nc(-c3cccs3)n(CCO)c12	i	i	i	i	i	i
CCN1CCN(c2ccc(NC(=O)c3ccc(Cl)c(S(=O)(=O)N4CCCC4)c3)cc2)CC1	i	i	i	i	i	i
O=C(CCCC(=O)OCC(=O)c1cccs1)Nc1ccc(F)cc1	i	i	i	i	i	i
Cc1ccccc1OCCCCn1c(CO)nc2ccccc21	i	i	i	i	i	i
Cc1ccnc(NC(=O)CCC2COc3ccccc3O2)c1 (configuration not stated)	i	i	i	i	i	i
Cc1ccc(S(=O)(=O)N2CCC[C@H]2C(=O)OCc2nc3ccccc3s2)cc1	i	nt	i	nt	nt	nt
CCC1OC(C)Cc2[nH][nH]c(=O)c21 (configuration not stated)	i	nt	i	nt	nt	nt
CC(C)c1ccccc1NC(=O)Nc1nnc([C@@H]2C[C@H](O)[C@@H](CO)O2)s1	i	nt	i	nt	nt	nt
COCc1cc(C)nc(SCc2ccc([N+](=O)[O-])cc2)c1C#N	i	44.4	i	i	i	i
O=C(c1ccc(F)cc1)n1nc(-c2cccnc2)nc1NCc1ccc(F)cc1	nt	i	i	nt	i	i
COC(=O)[C@]12CCCCC=C1N(Cc1ccc3c(c1)OCO3)C(=O)[C@H](CC(=O)NCc1ccccc1)C2	i	nt	i	nt	nt	nt
COc1ccc([C@H]2CN(CCc3ccccc3)C(=O)[C@@H]2CC(=O)Nc2ccccc2)cc1	i	nt	i	nt	nt	nt
Cc1ccc(C2=Nc3ccccc3N(CC(=O)NCc3ccccc3Cl)C(=O)C2)cc1C	nt	i	i	nt	i	i
CCN(CC)CCCNC(=S)N1CCn2c(nc3ccccc32)C1	i	i	i	i	i	i
O=C(Nc1ccncc1)c1cn(-c2ccccc2)nc1-c1cccs1	i	i	i	?	-49	i
O=C(Nc1ccc(Br)cc1)N1CCCCCC1	i	i	i	i	-49.7	i
Cc1cc(C)c(C(O)c2ncc(-c3cccc(F)c3)[nH]2)c(C)c1 (configuration not stated)	i	nt	i	nt	nt	nt
CCCOc1ccc(NC(=O)CC2C(=O)N(CC)C(=S)N2CCCN2CCN(Cc3ccccc3)CC2)cc1 (configuration not stated)	i	i	i	i	-34	i
COc1ccc(CN2C(=O)[C@@H]3C(c4ccc(F)cc4)=NO[C@@H]3C2=O)cc1	i	i	i	i	-37.4	i
COC(=O)C1=C(N)Oc2cc(C)n(C)c(=O)c2C1c1ccc(Cl)c(Cl)c1 (configuration not stated)	i	i	i	i	-33	i
CCOc1ccc(-c2nonc2NC(=O)c2oc3ccc(Cl)cc3c2C)cc1	nt	i	i	nt	-32	i
COc1ccccc1CNS(=O)(=O)c1ccc2c(c1)NC(=O)CC(=O)N2	nt	i	i	nt	-32.6	i
CCOC(=O)C1CCCN(CCC(C)c2ccccc2)C1 (configuration not stated)	-61	i	i	?	i	i
CC(C)(CNC(=O)Cc1ccc(Br)cc1)N1CCOCC1	i	i	i	i	-37.3	i
C(=N\c1nc2ccccc2[nH]1)/c1cccs1	-57	i	i	i	i	i

High-throughput results: PubChem, National Center for Advancing Translational Sciences (NCATS)
